Consider 27 compounds from PubChem BioAssay (NCI).

Assay in all cases: NCI-60 one-dose screen, 48 h (100 = growth as untreated, 0 = no growth, -100 = all killed)
What all share (conditions): 10 µM unless noted

Experiment [1] concerns T-47D breast.
In experiment [2] the test system is BT-549 breast.
The test system of experiment [3] is MDA-MB-435 melanoma.
Experiment [4] relates to SW-620 colon.
Experiment [5] deals with MCF7 breast.
Experiment [6] has as its system HCT-116 colon.
Experiment [7] deals with HCC-2998 colon.
Experiment [8] concerns KM12 colon.

About 83,000 compounds went through this panel and 20% of them were active in at least one assay; those are over-represented in the sample as a whole.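 Cells were grown in 96-well plates and exposed to the test compound at a single concentration for 48 hours; results are reported as percent growth, with values below 10 considered active.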 A number with no mark means an inactive call. Active and inactive are the calls of the source.

With `CCOC(=O)c1ccc2c(c1)nc(-c1ccc(Cl)cc1)n2-c1cc(C(C)(C)C)[nH]n1`, the growth in experiment [1] is 49.3%; in experiment [2] it was 16.8%; in experiment [3], -31.2% (active); in experiment [4], 42.1%; in experiment [5], 9.39% (active); in experiment [6], 8.57% (active). In addition, the growth in experiment [7] was 56.1%; in experiment [8] it was 29.9%.
Take `S=C(Cc1ccccc1)N1CCN(c2ccccc2Cl)CC1`: the growth is 94.4% in experiment [1]; 96.6% in experiment [2]; 104% in experiment [3]; 103% in experiment [4]; 110% in experiment [5]; 88.2% in experiment [6]. Moreover, the figures for the growth in experiment [7] and in experiment [8] were 101% and 94.5%, respectively.
For the compound `CC(C)CC(=O)C(CCc1ccccn1)C(C)C` (stereo unspecified), the growth in experiment [1] is 96.3%; in experiment [2] it was 108%; in experiment [3], 104%; in experiment [4], 104%; in experiment [5] it was 104%; in experiment [6], 105%. The growth in experiment [7] was 106%; in experiment [8], 113%.
For the compound `CCCCCCCOc1cccc(/C=C2\N=C3SCCCN3C2=O)c1`, the growth is -15.5% (active) in experiment [1]; 100% in experiment [2]; 100% in experiment [3]; 99.3% in experiment [4]; 92.1% in experiment [5]; 88.6% in experiment [6]. Moreover, the growth in experiment [7] was 110%; in experiment [8] it was 85.8%.
Consider `Cc1cc([N+](=O)[O-])c(C)cc1N`, for which the growth in experiment [1] was 111%; in experiment [2] it was 101%; in experiment [3], 110%; in experiment [4], 104%; in experiment [5], 90.9%; in experiment [6] it was 109%. For the same compound, the figures for the growth in experiment [7] and in experiment [8] were 102% and 107%, respectively.
For the compound `CCN(CC)Cc1cc(Nc2ccnc3ccc(OC)cc23)ccc1O`, the growth in experiment [1] was -43.9% (active); in experiment [2] it was 55.2%; in experiment [3], 47.6%; in experiment [4] it was 27.5%; in experiment [5] it was 22.9%; in experiment [6] it was 16.2%. In addition, the growth in experiment [7] was 32.8%; in experiment [8], 42.2%.
Regarding `O=c1c2cc(Br)cc(Br)c2nc(-c2ccc(Cl)cc2)n1/N=C\c1ccccc1F`, the growth in experiment [1] was 69.7%; in experiment [2], 88.3%; in experiment [3], 81.2%; in experiment [4] it was 82.5%; in experiment [5], 56.1%; in experiment [6] it was 32.8%. Further, the growth in experiment [7] is 85.4%; in experiment [8] it was 72.2%.
As for `Nc1c(C(=O)Nc2cccc(Cl)c2)sc2nc3c(cc12)C(=O)CCC3`, the growth in experiment [1] is 52.9%; in experiment [2], 66.4%; in experiment [3], -39.1% (active); in experiment [4], 31.3%; in experiment [5], 16.7%; in experiment [6] it was 27.4%. Further, the results for the growth in experiment [7] and in experiment [8] were 8.27% (active) and 21.6%, respectively.
As to `COc1ccc(CNc2c3ccccc3nc3ccccc23)cc1F`, the growth in experiment [1] was 35%; in experiment [2], 49.5%; in experiment [3] it was 7.6% (active); in experiment [4] it was 16.6%; in experiment [5], 2.34% (active); in experiment [6], 12.3%. Besides, the growth was 5.83% (active) in experiment [7] and 32.8% in experiment [8].
Regarding `CC(C)[C@@H]1C=C2CC[C@H]3[C@](C)(CN)CCC[C@]3(C)[C@H]2CC1`, the growth was 53.8% in experiment [1]; 90.7% in experiment [2]; -23% (active) in experiment [3]; -65.8% (active) in experiment [4]; -44.3% (active) in experiment [5]; 31.3% in experiment [6]. Besides, the growth in experiment [7] is -40.1% (active); in experiment [8], 37.8%.
Take `Cc1cc(Nc2c3ccccc3nc3ccccc23)ccc1NS(C)(=O)=O`: the growth was 45% in experiment [1]; 78.7% in experiment [2]; 36.8% in experiment [3]; 21.8% in experiment [4]; 27.4% in experiment [5]; 13.7% in experiment [6]. Also, the growth in experiment [7] is 50.8%; in experiment [8] it was 40.5%.
Regarding `O=C(Nc1cccc(Cl)c1)Nc1ccccc1Cl`, the growth in experiment [1] is 81.5%; in experiment [2], 99.2%; in experiment [3], 92.2%; in experiment [4], 89.5%; in experiment [5], 77.8%; in experiment [6], 90%. For the same compound, the growth in experiment [7] is 99.8%; in experiment [8], 89.9%.
In the case of `Fc1ccc(-c2cnc3nonc3n2)c(F)c1`, the growth in experiment [1] is 80.8%; in experiment [2] it was 91.6%; in experiment [3], 84.4%; in experiment [4], 97%; in experiment [5], 85%; in experiment [6] it was 96.9%. The growth was 93.5% in experiment [7] and 82.9% in experiment [8].
As for `O=C1/C(=C/c2ccccc2)SC(=Nc2ccccc2)N1Nc1ccccc1`, the growth is 5.78% (active) in experiment [1]; -19.3% (active) in experiment [2]; -25.4% (active) in experiment [3]; 13.1% in experiment [4]; 1.62% (active) in experiment [5]; -23.4% (active) in experiment [6]. For the same compound, the growth in experiment [7] was 20.3%; in experiment [8] it was 3.45% (active).
Take `CCCCCCCC/C=C\CCCCCCCC(=O)OCCCCCC`: the growth was 102% in experiment [1]; 114% in experiment [2]; 101% in experiment [3]; 106% in experiment [4]; 105% in experiment [5]; 100% in experiment [6]. Besides, the growth in experiment [7] was 107%; in experiment [8] it was 102%.
With `COc1ccc(/C=C(\C#N)c2cc(OC)c(OC)c(OC)c2)cc1`, the growth was 55.7% in experiment [1]; 27.3% in experiment [2]; 0.449% (active) in experiment [3]; 29.7% in experiment [4]; 3.63% (active) in experiment [5]; 1.54% (active) in experiment [6]. Besides, the growth in experiment [7] was 21.7%; in experiment [8], 6.76% (active).
As to `Cc1ccncc1NC=O`, the growth in experiment [1] is 102%; in experiment [2], 132%; in experiment [3], 105%; in experiment [4], 99.2%; in experiment [5], 95.9%; in experiment [6] it was 108%. Moreover, the values for the growth in experiment [7] and in experiment [8] were 113% and 103%, respectively.
For the compound `COc1ccc(-c2nn(C(=O)NCCN(C)C)cc2-c2ccncc2)cc1Cl`, the growth in experiment [1] is 37.1%; in experiment [2] it was 58.6%; in experiment [3] it was -25.3% (active); in experiment [4], 30.5%; in experiment [5], 19.3%; in experiment [6], 23.1%. Also, the growth is 76.4% in experiment [7] and 43.3% in experiment [8].
For `CCCC(CCC)(C(N)=O)C(=O)O`, the growth in experiment [1] was 111%; in experiment [2] it was 98.7%; in experiment [3], 102%; in experiment [4] it was 103%; in experiment [5], 109%; in experiment [6], 102%. The growth in experiment [7] is 100%; in experiment [8] it was 106%.
In the case of `O=C(/C=C/c1ccccc1)c1c[nH]c2ccccc2c1=O`, the growth was 17.3% in experiment [1]; -4.65% (active) in experiment [2]; -18.4% (active) in experiment [3]; -6.91% (active) in experiment [4]; 10.6% in experiment [5]; 0.346% (active) in experiment [6]. Moreover, the growth in experiment [7] is 51.3%; in experiment [8], 1.5% (active).
Regarding `COc1ccc(N=C2CSc3nnc(-c4cc(F)c(Cl)cc4Cl)n3N2)cc1`, the growth in experiment [1] is -20.1% (active); in experiment [2], -21.2% (active); in experiment [3] it was -45.6% (active); in experiment [4] it was -47.1% (active); in experiment [5], -34.3% (active); in experiment [6] it was -61.4% (active). Besides, the growth in experiment [7] was -71.4% (active); in experiment [8], -12.3% (active).
For `CCOC(=O)c1cc(C(=O)OCC)c(C)nc1C`, the growth in experiment [1] is 102%; in experiment [2], 115%; in experiment [3] it was 105%; in experiment [4] it was 110%; in experiment [5], 90.9%; in experiment [6], 105%. Further, the growth is 103% in experiment [7] and 111% in experiment [8].
Take `COc1ccccc1CNCCCN1C(=O)c2ccc3c4c(ccc(c24)C1=O)C(=O)N(CCCCNCCCN)C3=O`: the growth is -45.4% (active) in experiment [1]; 58% in experiment [2]; -70% (active) in experiment [3]; -25% (active) in experiment [4]; -41.7% (active) in experiment [5]; -11% (active) in experiment [6]. The figures for the growth in experiment [7] and in experiment [8] were -6.41% (active) and 10.7%, respectively.
Regarding `O=C(Nc1ccc(Br)cc1)c1ccc(Cl)c(Cl)c1`, the growth is 5.65% (active) in experiment [1]; 60.6% in experiment [2]; 31.4% in experiment [3]; 34.7% in experiment [4]; 20.1% in experiment [5]; 20.8% in experiment [6]. Besides, the growth was 67.7% in experiment [7] and 9.99% (active) in experiment [8].
Turning to `CS(=O)(=O)c1ccc(C(=O)N/N=C/c2ccccc2O)cc1`, the growth in experiment [1] was 52.4%; in experiment [2], 53%; in experiment [3] it was 59.7%; in experiment [4], 43.3%; in experiment [5], 22.5%; in experiment [6], 29.1%. In addition, the growth in experiment [7] is 47.3%; in experiment [8], 34.1%.
In the case of `COc1ccc(/C(C)=N/NC(=O)c2ccc(S(C)(=O)=O)cc2)cc1OC`, the growth is 82.6% in experiment [1]; 96% in experiment [2]; 112% in experiment [3]; 103% in experiment [4]; 92.9% in experiment [5]; 84.7% in experiment [6]. For the same compound, the results for the growth in experiment [7] and in experiment [8] were 104% and 103%, respectively.
Consider `COc1ccc(-c2ccc(-c3ccc(C(=N)N)s3)s2)cc1`, for which the growth is -64% (active) in experiment [1]; -81.3% (active) in experiment [2]; -78.1% (active) in experiment [3]; -69.1% (active) in experiment [4]; -50.1% (active) in experiment [5]; -47.8% (active) in experiment [6]. The results for the growth in experiment [7] and in experiment [8] were -81% (active) and -86.8% (active), respectively.
